This is a sample that favours compounds with a hit; in the whole collection about 12% have one here.
USP30 inh = human USP30 deubiquitinase inhibition. Q70CQ3. inhibition, % at 25 µM. purified USP30, Ub-rhodamine cleavage fluorescence. AID 1645860. 47,000 tested, 5.3% active
USP17 inh = blocks human USP17 ubiquitin-rhodamine cleavage; inhibition, % at 50 µM; AID 1645855; purified USP17, Ub-rhodamine cleavage fluorescence, 3 h; 47,000 tested, 6.5% active; A8MUK1
Target sequence (A8MUK1 whole entry, looked up): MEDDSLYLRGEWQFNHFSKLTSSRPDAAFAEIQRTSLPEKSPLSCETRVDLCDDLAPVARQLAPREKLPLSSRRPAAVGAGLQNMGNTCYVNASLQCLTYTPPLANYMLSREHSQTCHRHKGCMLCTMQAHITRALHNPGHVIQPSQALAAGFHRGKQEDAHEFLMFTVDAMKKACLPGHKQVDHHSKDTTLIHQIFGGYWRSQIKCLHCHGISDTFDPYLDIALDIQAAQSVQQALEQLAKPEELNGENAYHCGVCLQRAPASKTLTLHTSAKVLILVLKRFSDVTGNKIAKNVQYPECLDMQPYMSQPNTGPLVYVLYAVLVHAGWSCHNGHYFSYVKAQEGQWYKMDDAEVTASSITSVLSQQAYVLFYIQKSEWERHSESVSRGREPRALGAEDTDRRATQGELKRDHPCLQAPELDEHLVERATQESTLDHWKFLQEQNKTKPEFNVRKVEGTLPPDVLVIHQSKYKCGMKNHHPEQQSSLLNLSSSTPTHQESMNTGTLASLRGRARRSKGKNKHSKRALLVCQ
OTUD3 block = blocks human OTUD3 ubiquitin-rhodamine cleavage | Q5T2D3 | purified OTUD3, Ub-rhodamine fluorescence, 2 h | inhibition, % at 25 µM | 47,000 tested, 0.7% active | AID 1645858
USP28 block = blocks human USP28 ubiquitin-rhodamine cleavage; purified USP28, Ub-rhodamine cleavage fluorescence, 30 min; inhibition, % at 25 µM; 47,000 tested, 3% active; Q96RU2
The depositor's hits bear a star; . = no result shown. Cut-off read from the data, not from the text of the source: active = inhibition above about 30%; inactive = the rest.

SMILES | USP30 inh | USP17 inh | OTUD3 block | USP28 block
CCN1C=C(C(=O)OCc2c(C)noc2C)C(C)=NS1(=O)=O | -137 | -37 | -21 | 0
Cc1ccc(OCC(=O)Nc2onc3c2CCCC3)cc1C | 21 | 6 | 11 | 30*
CC1CCN(S(=O)(=O)N2CCCC(C(=O)NCCN3CCCC3)C2)CC1 (stereo not drawn) | -17 | -7 | -7 | -11
C=C1C(=O)O[C@@H]2C(=O)O[C@@H](CCCCCCCC)[C@H]12 | 8 | 14 | -2 | -2
Cc1cccc(Nc2ccc(NCCNC(=O)Nc3ccccc3F)nn2)n1 | . | 29 | 0 | .
COc1cccc(-c2cc(C(F)(F)F)nc(-n3cnc([N+](=O)[O-])n3)n2)c1 | 5 | 12 | 12 | 16
CCCc1ccc(S(=O)(=O)Nc2ccccc2F)cc1 | 32* | 26 | 16 | 23
O=C(COc1cc2oc(=O)c3c(c2cc1Cl)CCC3)N1CCCC1 | 8 | 5 | 2 | 2
CC(=O)c1ccc(NC(=O)C(C)OC(=O)Cn2c(C)nc3ccccc32)cc1 (stereo not drawn) | -16 | -9 | -2 | -8
CCc1nc(SCC(=O)c2ccc(Br)cc2)c2oc3ccccc3c2n1 | -8 | 2 | -9 | -14
CCC1(C)Cc2c(sc3nc(SCC(=O)Nc4ccc(C(C)=O)cc4)nc(N)c23)CO1 (stereo not drawn) | -2 | 63* | 4 | 5
Cc1c(C)n(-c2ccc(Br)cn2)c2ncnc(NCCCO)c12 | 60* | 4 | 1 | 4
C=C1CCC[C@]2(C)C[C@H]3OC(=O)C(CN(C)Cc4ccccc4)[C@H]3CC12 (stereo partly drawn) | 30* | 16 | 22 | 22
N#Cc1ccccc1Cn1c(=O)n(Cc2ccc(C(=O)NC3CCCC3)cc2)c(=O)c2ccccc21 | 33* | 16 | 17 | 17
NC(=O)C(OC(=O)CSc1ccccc1)c1ccccc1 (stereo not drawn) | 32* | 11 | 13 | 11
COc1cccc(C(=O)Nc2ccc3c(c2)N(C(C)=O)CCC3)c1 | -48 | -7 | -9 | 0
CCn1cc2nc(SCC(=O)NC3CCCC3)n(Cc3ccc(OC)cc3)c(=O)c2n1 | 8 | -2 | 0 | -5
O=C(CN(c1ccccc1)S(=O)(=O)c1ccccc1)Oc1cc(Cl)ccc1Cl | 34* | 21 | 10 | 6
Cc1nc(N2CCC(C)CC2)ncc1-c1cc(=O)[nH]c(Nc2nc3ccccc3o2)n1 | 41* | 34* | 12 | 14
CCOc1ccc(NC(=O)CCn2c(-c3ccc(OC)cc3)cc(C(C)=O)c2C)cc1 | 80* | 70* | 13 | 20
COc1ccc(COc2ncnc3cc(Cl)ccc23)cc1 | 14 | 12 | 3 | 48*
COc1ccccc1CN1C(=O)c2nc3ccccc3n2CC1(C)C(=O)NC1CCCC1 (stereo not drawn) | 30* | -2 | 11 | 10
COc1ccccc1NC(=O)N1CCCC1c1nc(-c2cccc(Cl)c2)no1 (stereo not drawn) | 40* | 12 | 16 | 17
CCc1cccc(NC(=O)c2c(N3CCCC3=O)c3cc(F)ccc3n2C)c1 | 0 | 4 | 3 | 7
COc1cccc(C(=O)COC(=O)c2cc(=O)[nH]c3ccccc23)c1 | -26 | 37* | 0 | 0
SMILES | USP30 inh | USP17 inh | OTUD3 block | USP28 block
CC1(C)CC(NC(=O)c2nc(-c3ccc(F)cc3)no2)CC(C)(C)N1 | 34* | 16 | 11 | 6
CCOc1ccccc1NC(=O)COC(=O)C(c1ccccc1)c1ccccc1 | 6 | 22 | 34* | 21
O=C(Nc1cc(Cl)ccc1O)c1ccc(Cn2cnc3ccccc3c2=O)cc1 | -8 | 45* | -3 | -2
Cc1ccn(-c2ccc(N3CCN(C(=O)c4ccc5ccccc5c4)CC3)nn2)n1 | 1 | 0 | -9 | -1
O=C(CN1CCCCC1)Nc1nnc(-c2ccc([N+](=O)[O-])cc2)s1 | 34* | 38* | 40* | 35*
CCCNC(=O)c1ccc(Nc2cc(CCC)nc3nc(-c4cccnc4)nn23)cc1 | 11 | 27 | 8 | 11
O=C(c1cccnc1)c1c(N2CCOCC2)[nH]c(=O)c2ccccc12 | . | 37* | -3 | .
O=C(Cc1ccccc1)N1CCN(c2nc3ccc(Cl)cc3s2)CC1 | 33* | 17 | 16 | 9
Cc1ccc(NC(=O)Cc2c(C)nc(-c3ncccn3)[nH]c2=O)cc1C | -10 | -56 | 0 | -10
Cc1cc(C(=O)CN2CCN(Cc3ccc4c(c3)OCO4)CC2)c(C)n1-c1ccc2c(c1)OCO2 | -16 | 55* | 6 | 18
O=C(NCc1csc2ccccc12)c1ccc(Cl)cc1 | 45* | 23 | -3 | 11
COc1ccc(C)cc1NC(=O)CN1C(=O)C2CCCC2=Nc2ccccc21 (stereo not drawn) | 77* | 82* | 35* | 22
Cc1cnc(-c2nccnc2C2CCCN(Cc3ccccn3)C2)[nH]1 (stereo not drawn) | -8 | -11 | -10 | -7
O=C(NCc1ccco1)c1nnn(Cc2ccccc2Cl)c1-n1cccc1 | -115 | 33* | 0 | 6
COCC(=O)N1CC[C@@H]2CN(Cc3ccncc3)S(=O)(=O)[C@@H]2CC1 | 3 | -16 | 6 | 6
O=C(CCC(=O)N(c1ccccc1)c1ccccc1)N1CCOCC1 | 14 | 11 | 18 | 9
Nc1nccnc1CC1CCCN(C(=O)c2cccc3c2OCCO3)C1 (stereo not drawn) | -28 | -5 | -11 | -12
CCCc1cc(N2CCCCC2)n2nc(-c3cccnc3)nc2n1 | 31* | 10 | 11 | 19
Cc1cccc(-n2ccnc(SCC(=O)Nc3ccc(Cl)cc3F)c2=O)c1 | 49* | 76* | 11 | 38*
CCn1ccnc1CN1CCC(C2CC=CCN(Cc3ccc(F)cc3)C2=O)CC1 (stereo not drawn) | -21 | -11 | -3 | -9
Cn1c(CCN2CCCC2)nc2cc(NC(=O)C3CCCCC3)ccc21 | -37 | -5 | -18 | -11
Cc1cc(OCC(=O)N2CCCCC2)nc(-c2ccc(F)cc2)n1 | 6 | -9 | 1 | -6
CCOC(=O)c1sc2nc(C)nc(NCc3ccccn3)c2c1C | 31* | 11 | 2 | 5
Cc1cccc(CNC(=O)CCc2nc3c(C)cccc3c(=O)n2C)c1 | 15 | -7 | 1 | -11
O=C(Nc1ccncc1NC(=O)c1cccc(C(F)(F)F)c1)c1cccc(C(F)(F)F)c1 | 6 | 17 | -1 | -4
O=C(NCc1cccnc1)c1csc(Cc2ccccc2Cl)n1 | 14 | 7 | 2 | 27
Cc1ccccc1-c1cc(C(=O)Nc2ccc(Br)c(Br)c2)c2ccccc2n1 | -25 | -9 | -6 | -2
COC(=O)c1sc2ccccc2c1NC(=O)c1ccc(Br)s1 | 19 | 70* | 12 | 14
CC(C)n1nccc1-c1cnc(CC2CCN(S(C)(=O)=O)CC2)cn1 | 31* | 13 | 10 | 10

Screening results from PubChem.
